Assay [1] addresses Bile acid receptor (Homo sapiens) (UniProt Q96RI1). The experiment in a line: ATG_FXR_TRANS: Attagene TRANS-FACTORIAL HepG2 Assay for Farnesoid X Receptor (FXR) (AID 2282979).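 Further: hits raise reporter mRNA above DMSO so AC50 marks FXR activation.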 Conditions: HepG2 Attagene TRANS FXR-GAL4 reporter transcription. In a few lines: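 Transient transfection of HepG2 with multiplexed GAL4-UAS reporter units; exogenous FXR-GAL4 chimera. Dose 24 h → TriZol RNA → oligo(dT) RT → PCR, 6-FAM primer extension, HpaI cut → CE. Gain vs DMSO.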

Assay [2] addresses Retinoic acid receptor RXR-alpha (Homo sapiens) (UniProt P19793). The assay can be described thus: ATG_RXRa_TRANS: Attagene TRANS-FACTORIAL HepG2 Assay for human Retinoid X Receptor alpha (RXRa) (AID 2283012). Put shortly: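 HepG2 cells transiently transfected with GAL4-UAS reporter units and chimeric RXRa-Gal4 protein, treated 24 h. Reporter mRNA measured by RT-PCR, fluorescent labelling, HpaI digestion and capillary electrophoresis. Induction fitted against DMSO.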

A short description of assay [3]: ATG_PPRE_CIS: Attagene CIS-FACTORIAL HepG2 Assay for human Peroxisome Proliferator-activated Response Element (PPRE) (AID 2282958; active means hit-call score of the fitted dose curve at least 0.9, where 1 is the maximum; inactive means score below 0.9). The note with it: HepG2 PPRE cis-element reporter, Attagene transcription factor profiling; actives raise or lower the signal. Put shortly: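 Cells are first transfected transiently with the multiplexed reporter library, then dosed for 24 h. Total RNA is reverse-transcribed, amplified, fluorescently end-labeled and HpaI-cut before capillary electrophoresis; activity is fitted bidirectionally against DMSO controls.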

Assay [4] concerns the target Steroid hormone receptor ERR1 (Homo sapiens) (UniProt P11474). The experiment in a line: ATG_ERRa_TRANS: Attagene TRANS-FACTORIAL HepG2 Assay for human Estrogen-Related Receptor alpha (ERRa) (AID 2282971). Conditions: HepG2 Attagene TRANS reporter, ERRa transactivation. In a few lines: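 Reporter transcript induction was quantified by RT-PCR and capillary electrophoresis of FAM-labelled, HpaI-cut products after 24 h treatment of HepG2 cells carrying transiently transfected GAL4-UAS reporter units and an exogenous ERRa-Gal4 fusion; activity scored as increase over DMSO.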

For assay [5], the target named is Estrogen-related receptor gamma (Homo sapiens) (UniProt P62508). The assay can be described thus: ATG_ERRg_TRANS: Attagene TRANS-FACTORIAL HepG2 Assay for human Estrogen-Related Receptor gamma (ERRg) (AID 2282977).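 Further: hits increase reporter signal over DMSO so potencies reflect activators.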 Conditions: HepG2 Attagene TRANS reporter, ERRg transactivation. Put shortly: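 HepG2 cells transiently transfected with multiplexed GAL4-UAS reporter units driven by chimeric NR-Gal4 proteins; 24 h exposure. Reporter mRNA quantified by RT-PCR, fluorescent labelling, HpaI digestion and capillary electrophoresis; gain of signal vs DMSO.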
Sequence of Estrogen-related receptor gamma (Homo sapiens) (P62508 whole entry, looked up, the tested form may be a part): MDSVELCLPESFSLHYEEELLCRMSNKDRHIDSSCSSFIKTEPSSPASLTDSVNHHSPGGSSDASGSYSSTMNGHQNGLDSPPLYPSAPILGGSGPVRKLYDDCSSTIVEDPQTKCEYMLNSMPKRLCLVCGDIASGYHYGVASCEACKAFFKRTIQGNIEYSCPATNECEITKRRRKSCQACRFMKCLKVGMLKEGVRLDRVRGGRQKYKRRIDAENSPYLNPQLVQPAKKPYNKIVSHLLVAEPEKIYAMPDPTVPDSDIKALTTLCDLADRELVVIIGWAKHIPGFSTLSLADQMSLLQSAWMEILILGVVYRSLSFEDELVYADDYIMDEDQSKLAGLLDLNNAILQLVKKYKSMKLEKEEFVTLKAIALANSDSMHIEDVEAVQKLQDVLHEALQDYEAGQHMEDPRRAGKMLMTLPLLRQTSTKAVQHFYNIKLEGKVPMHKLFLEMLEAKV

Assay [6] concerns the target Nuclear receptor subfamily 4 group A member 2 (Homo sapiens) (UniProt P43354). The assay can be described thus: ATG_NURR1_TRANS: Attagene TRANS-FACTORIAL HepG2 Assay for human Nuclear Receptor Related Protein 1 (NURR1) (AID 2282985). The note with it: HepG2 Attagene TRANS reporter, mRNA readout. Put shortly:
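HepG2 cells transiently transfected with NURR1-Gal4 chimera and GAL4-UAS reporter units; after 24 hr compound exposure, reporter mRNA quantified by RT-PCR and capillary electrophoresis; gain of signal fitted against DMSO.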

The target in assay [7] is Peroxisome proliferator-activated receptor gamma (Homo sapiens) (UniProt P37231). The assay can be described thus: ATG_PPARg_TRANS: Attagene TRANS-FACTORIAL HepG2 Assay for human Peroxisome Proliferator-activated Receptor-gamma (PPARg) (AID 2283007). Put shortly:
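A TRANS-format multiplexed reporter assay measures activity of an exogenous chimeric NR-Gal4 protein in HepG2 cells. After 24 h of chemical exposure, reporter transcripts are amplified, fluorescently labelled and sized by capillary electrophoresis, with gain of signal scored against DMSO.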

Assay [8] concerns the target Estrogen receptor beta (Homo sapiens) (UniProt Q92731). The assay can be described thus: OT_ER_ERbERb_0480: Odyssey Thera (OT) 8-hour HEK293T Protein-Complementation Assay for Estrogen Receptor-beta/-beta Homodimer (AID 2283357).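 Further: active means signal gain over DMSO baseline.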 Put shortly: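 Fluorescence intensity, nuclear for agonists and nuclear plus cytoplasmic for antagonists, was quantified by laser scanning cytometry versus vehicle after 8 h treatment. The cells were HEK293T stably carrying ER beta LBD fragment-complementation partners.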

The target is the same in assay [9]. The experiment in a line: OT_ER_ERbERb_1440: Odyssey Thera (OT) 24-hour HEK293T Protein-Complementation Assay for Estrogen Receptor-beta/-beta Homodimer (AID 2283380).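 Further: scored as signal increase over DMSO baseline for both agonists and antagonists.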 In a few lines:
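HEK293T cells stably expressing ER beta LBD (aa 310-547) homodimer fragment-complementation reporter, dosed 24 h. Cells formaldehyde-fixed, Draq5-stained; gain in nuclear (agonist) or nuclear plus cytoplasmic (antagonist) fluorescence versus DMSO read by laser scanning cytometry.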

For assay [10], the target named is Retinoic acid receptor RXR-alpha (Homo sapiens) (UniProt P19793). The experiment in a line: OT_NURR1_NURR1RXRa_1440: Odyssey Thera (OT) 24-hour HEK293T Protein Complementation Assay for Nurr1/retinoid X receptor (RXR) (AID 2283386). Put shortly:
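HEK293T protein-fragment complementation of Nurr1 and RXRα fused to reporter fragments; compounds 24 h. Fluorescence gain from reconstituted reporter fitted versus DMSO.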

Assay [11] has as its target Peroxisome proliferator-activated receptor gamma (Homo sapiens) (UniProt P37231). The assay can be described thus: OT_PPARg_PPARgSRC1_0480: Odyssey Thera (OT) 8-hour Protein-Complementation Assay for Peroxisome Proliferator-activated Receptor Gamma / SRC-1 Co-activator (AID 2283387).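 Further: nuclear to cytoplasmic split Venus YFP fluorescence ratio reporting PPARg SRC-1 interaction.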 In a few lines: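 Protein-fragment complementation of split Venus YFP reports PPARg/SRC-1 interaction in HEK293T (transfected 48 h before treatment), exposed 8 h. Readout: N/C fluorescence ratio at 488 nm from imaging, Draq5 for segmentation, positive fit relative to DMSO.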

Assay [12] shares this target. The experiment in a line: OT_PPARg_PPARgSRC1_1440: Odyssey Thera (OT) 24-hour Protein-Complementation Assay for Peroxisome Proliferator-activated Receptor Gamma/ SRC-1 Co-activator (AID 2283388).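 Further: nuclear to cytoplasmic ratio of reconstituted Venus YFP fluorescence in fixed imaged cells.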 Put shortly: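 Protein-fragment complementation between PPARg and coactivator SRC-1 was measured by fluorescence imaging in transiently transfected HEK293T cells after 24 h treatment. Signal was quantified as N/C ratio in the 488 nm channel, with DMSO as negative control.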

A short description of assay [13]: ACEA_AR_agonist_AUC_viability: ACEA Biosciences xCELLigence Real-Time Cell Analysis on Androgen Receptor Agonism for Viability (AID 2283775). Put shortly: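 Real-time impedance tracking of 22Rv1 growth, readings every 5 min for 5 h then hourly; area-under-curve viability endpoint at 80 hours, relative to DMSO. Compounds at eight concentrations, 1:4 steps, top 100 uM, n = 2.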

Assay [14] can be described thus: ACEA_AR_antagonist_AUC_viability: ACEA Biosciences xCELLigence Real-Time Cell Analysis on Androgen Receptor Antagonism for Viability (AID 2283776).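 Further: 22Rv1 human prostate cancer cells growing on impedance electrode plates; hits lower the growth signal relative to DMSO meaning cytotoxicity.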 Put shortly:
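Impedance read-out (RT-CES): area under growth curve at 80 h post-dose, loss of signal scored vs DMSO baseline. 22Rv1 cells; 8-pt 1:4 series, top 100 uM final, ≤0.5% DMSO; biological duplicate.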

The nature of assay [15]: CCTE_Shafer_MEA_acute_AB: CCTE's Alamar Blue Assay for Cytotoxicity in the Neural Acute Assay, Shafer Lab (AID 2284069).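 Further: active compounds lower the viability signal compared with DMSO wells.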 In a few lines:
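Resazurin reduction (CellTiter Blue, 1:6 in fresh medium) read at ex 544/em 590 nm marks viability loss relative to DMSO. Cells: primary rat cortical neuron networks on microelectrode arrays, treated after baseline recording at 13 or 15 days in vitro.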

For assay [16], the target named is Retinoic acid receptor alpha (Homo sapiens) (UniProt P10276). The experiment in a line: ATG_DR5_RAR_CIS: Attagene CIS-FACTORIAL HepG2 Assay for human Retinoic Acid Receptor Alpha (RARE), DR5 submotif (AID 2282934; active means hit-call score of the fitted dose curve at least 0.9, where 1 is the maximum; inactive means score below 0.9). Conditions: HepG2 Attagene cis-factorial RARE DR5 reporter, mRNA; actives raise or lower the signal. Put shortly: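 HepG2 cells transiently transfected with multiplexed reporter units; DR5 cis-element drives reporter through endogenous transcription factors. After 24 h dosing, reporter mRNA quantified by RT-PCR, fluorescent labeling, HpaI digestion and capillary electrophoresis; bidirectional fitting versus DMSO.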
Sequence of Retinoic acid receptor alpha (Homo sapiens) (P10276 whole entry, looked up): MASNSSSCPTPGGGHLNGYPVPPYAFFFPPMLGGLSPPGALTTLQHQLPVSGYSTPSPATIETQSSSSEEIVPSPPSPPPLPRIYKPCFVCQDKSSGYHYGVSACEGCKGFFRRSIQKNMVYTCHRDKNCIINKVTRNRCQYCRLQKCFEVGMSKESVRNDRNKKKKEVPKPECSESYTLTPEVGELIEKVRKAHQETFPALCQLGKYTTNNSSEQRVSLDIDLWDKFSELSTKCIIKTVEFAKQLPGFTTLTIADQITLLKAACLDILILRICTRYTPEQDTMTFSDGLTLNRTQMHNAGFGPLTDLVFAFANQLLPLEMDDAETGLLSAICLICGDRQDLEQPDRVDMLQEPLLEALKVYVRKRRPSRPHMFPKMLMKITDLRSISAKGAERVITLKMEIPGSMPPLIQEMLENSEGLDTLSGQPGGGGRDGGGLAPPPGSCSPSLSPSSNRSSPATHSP

Assay [17] has as its target human Vitamin D Receptor (VDR), VDR (gene 7421) (UniProt P11473). The experiment in a line: ATG_VDR_TRANS: Attagene TRANS-FACTORIAL HepG2 Assay for human Vitamin D Receptor (VDR) (AID 2283022). In a few lines: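 Steps: transfect HepG2 with GAL4-UAS-driven reporter constructs; dose compounds 24 h; isolate RNA, reverse-transcribe, PCR-amplify with 6-FAM-labelled primer extension and HpaI digestion; quantify fragments by capillary electrophoresis relative to DMSO.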

A short description of assay [18]: ATG_PBREM_CIS: Attagene CIS-FACTORIAL HepG2 Assay for human Phenobarbital-responsive Enhancer Module (PBREM) (AID 2282955; active means hit-call score of the fitted dose curve at least 0.9, where 1 is the maximum; inactive means score below 0.9). The note with it: HepG2 PBREM cis-reporter, Attagene multiplexed transcription; actives raise or lower the signal. Put shortly:
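Fluorescence of labelled reporter cDNA fragments, resolved by capillary electrophoresis, gives mRNA induction in transfected HepG2 cells treated for 24 h; DMSO serves as negative control and baseline.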

The target in assay [19] is Nuclear receptor subfamily 1 group I member 3 (Homo sapiens) (UniProt Q14994). The experiment in a line: ATG_CAR_TRANS: Attagene TRANS-FACTORIAL HepG2 Assay for human Constitutive Androstane Receptor (CAR) (AID 2282969).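 Further: activators raise reporter mRNA above DMSO so AC50 marks induction.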 The note with it: HepG2 Attagene TRANS-FACTORIAL CAR reporter. In a few lines:
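HepG2 cells transiently transfected with GAL4-UAS reporter units; TRANS format reads activity of exogenous chimeric NR-Gal4 protein. After 24 h dosing, reporter mRNA quantified by RT-PCR, 6-FAM labelling and capillary electrophoresis; gain of signal fitted against DMSO.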

Assay [20] in a line: CCTE_Harrill_HTTr_CellCount_MCF7: CCTE's Cell Proliferation Assessment for the High-Throughput Transcriptomics (HTTr) Platform, Harrill Lab (AID 2284012).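 Further: cells exposed to compound for six hours; intended direction is loss of nuclei count meaning fewer cells.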 In a few lines:
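MCF7 cells exposed 6 hours to an eight-point dilution series; Hoechst-stained nuclei counted by high-content imaging. Bidirectional curve fitting against DMSO baseline.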

Structures are written as SMILES. Records with an inconclusive call do not appear. Active and inactive are the calls of the source. How the source made its calls, unless noted: active means hit-call score of the fitted dose curve at least 0.9, where 1 is the maximum; inconclusive means response in the unintended direction; inactive means score below 0.9.

The source of these data is PubChem BioAssay (EPA / NIEHS).

Sequence of Steroid hormone receptor ERR1 (Homo sapiens) (P11474 whole entry, looked up, the tested form may be a part): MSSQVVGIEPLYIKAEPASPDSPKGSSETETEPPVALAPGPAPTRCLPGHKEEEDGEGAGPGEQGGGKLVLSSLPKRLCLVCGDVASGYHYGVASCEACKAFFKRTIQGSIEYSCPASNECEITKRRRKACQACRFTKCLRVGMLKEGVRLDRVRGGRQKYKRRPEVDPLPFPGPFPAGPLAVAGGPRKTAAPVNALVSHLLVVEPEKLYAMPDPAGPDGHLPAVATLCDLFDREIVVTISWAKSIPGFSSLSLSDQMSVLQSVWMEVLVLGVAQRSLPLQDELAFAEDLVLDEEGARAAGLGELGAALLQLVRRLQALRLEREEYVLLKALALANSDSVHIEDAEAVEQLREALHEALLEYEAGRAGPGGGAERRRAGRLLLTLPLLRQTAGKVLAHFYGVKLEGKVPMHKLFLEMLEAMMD
Sequence of Peroxisome proliferator-activated receptor gamma (Homo sapiens) (P37231 whole entry, looked up, the tested form may be a part): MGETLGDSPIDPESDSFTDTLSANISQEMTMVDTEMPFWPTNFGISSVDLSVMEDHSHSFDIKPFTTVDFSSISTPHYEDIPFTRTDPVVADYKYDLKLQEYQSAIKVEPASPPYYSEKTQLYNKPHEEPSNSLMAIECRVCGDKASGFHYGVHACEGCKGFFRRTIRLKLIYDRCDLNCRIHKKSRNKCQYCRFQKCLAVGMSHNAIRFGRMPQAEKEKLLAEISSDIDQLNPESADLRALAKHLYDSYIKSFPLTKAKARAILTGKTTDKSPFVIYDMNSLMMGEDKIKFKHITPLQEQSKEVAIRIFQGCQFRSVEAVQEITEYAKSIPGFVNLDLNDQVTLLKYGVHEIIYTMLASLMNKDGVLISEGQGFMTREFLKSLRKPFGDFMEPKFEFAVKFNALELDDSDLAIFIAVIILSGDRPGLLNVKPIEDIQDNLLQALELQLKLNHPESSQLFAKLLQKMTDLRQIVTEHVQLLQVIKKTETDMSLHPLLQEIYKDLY
Sequence of Nuclear receptor subfamily 4 group A member 2 (Homo sapiens) (P43354 whole entry, looked up, the tested form may be a part): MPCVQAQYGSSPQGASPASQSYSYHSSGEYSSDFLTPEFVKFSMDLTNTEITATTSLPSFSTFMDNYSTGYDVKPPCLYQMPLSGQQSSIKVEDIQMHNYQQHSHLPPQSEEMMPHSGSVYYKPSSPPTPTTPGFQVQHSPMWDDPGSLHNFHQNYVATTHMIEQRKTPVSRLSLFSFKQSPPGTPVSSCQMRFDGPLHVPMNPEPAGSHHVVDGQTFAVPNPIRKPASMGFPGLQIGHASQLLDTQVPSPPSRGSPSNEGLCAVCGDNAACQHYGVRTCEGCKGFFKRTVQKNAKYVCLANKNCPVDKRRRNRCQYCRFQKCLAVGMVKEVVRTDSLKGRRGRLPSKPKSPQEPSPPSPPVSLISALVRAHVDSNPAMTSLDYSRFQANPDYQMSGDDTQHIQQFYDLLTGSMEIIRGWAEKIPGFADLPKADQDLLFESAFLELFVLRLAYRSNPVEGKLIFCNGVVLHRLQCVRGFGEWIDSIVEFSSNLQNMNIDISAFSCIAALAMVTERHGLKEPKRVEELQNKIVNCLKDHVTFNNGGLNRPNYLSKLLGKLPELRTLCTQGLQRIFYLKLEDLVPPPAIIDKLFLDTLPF
Sequence of Estrogen receptor beta (Homo sapiens) (Q92731 whole entry, looked up, the tested form may be a part): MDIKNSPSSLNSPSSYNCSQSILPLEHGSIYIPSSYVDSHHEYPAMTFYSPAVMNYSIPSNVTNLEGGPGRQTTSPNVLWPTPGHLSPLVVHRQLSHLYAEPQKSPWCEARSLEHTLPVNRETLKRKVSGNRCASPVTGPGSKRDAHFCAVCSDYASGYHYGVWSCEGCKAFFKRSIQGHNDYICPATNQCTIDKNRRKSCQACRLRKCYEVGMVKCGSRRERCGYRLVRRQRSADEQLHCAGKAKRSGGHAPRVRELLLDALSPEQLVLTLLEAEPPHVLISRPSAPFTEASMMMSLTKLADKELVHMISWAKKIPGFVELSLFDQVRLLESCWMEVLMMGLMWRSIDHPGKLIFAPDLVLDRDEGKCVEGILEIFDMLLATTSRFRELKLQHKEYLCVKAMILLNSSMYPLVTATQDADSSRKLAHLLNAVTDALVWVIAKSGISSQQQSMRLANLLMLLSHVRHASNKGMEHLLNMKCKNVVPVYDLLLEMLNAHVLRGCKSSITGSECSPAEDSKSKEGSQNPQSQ
Sequence of Retinoic acid receptor RXR-alpha (Homo sapiens) (P19793 whole entry, looked up, the tested form may be a part): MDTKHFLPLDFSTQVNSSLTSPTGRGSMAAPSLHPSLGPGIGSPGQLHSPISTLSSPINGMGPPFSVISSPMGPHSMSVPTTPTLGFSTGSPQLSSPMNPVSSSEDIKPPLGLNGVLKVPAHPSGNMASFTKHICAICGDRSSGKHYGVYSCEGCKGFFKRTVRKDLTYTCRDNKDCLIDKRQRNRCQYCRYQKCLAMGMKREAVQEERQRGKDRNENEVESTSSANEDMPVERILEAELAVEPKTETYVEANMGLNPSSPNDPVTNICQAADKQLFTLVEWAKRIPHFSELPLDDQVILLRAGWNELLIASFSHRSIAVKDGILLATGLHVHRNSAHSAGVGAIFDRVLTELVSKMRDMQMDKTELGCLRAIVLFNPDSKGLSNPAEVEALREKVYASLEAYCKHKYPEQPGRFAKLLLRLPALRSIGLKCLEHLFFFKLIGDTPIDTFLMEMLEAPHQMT
Sequence of Bile acid receptor (Homo sapiens) (Q96RI1 whole entry, looked up, the tested form may be a part): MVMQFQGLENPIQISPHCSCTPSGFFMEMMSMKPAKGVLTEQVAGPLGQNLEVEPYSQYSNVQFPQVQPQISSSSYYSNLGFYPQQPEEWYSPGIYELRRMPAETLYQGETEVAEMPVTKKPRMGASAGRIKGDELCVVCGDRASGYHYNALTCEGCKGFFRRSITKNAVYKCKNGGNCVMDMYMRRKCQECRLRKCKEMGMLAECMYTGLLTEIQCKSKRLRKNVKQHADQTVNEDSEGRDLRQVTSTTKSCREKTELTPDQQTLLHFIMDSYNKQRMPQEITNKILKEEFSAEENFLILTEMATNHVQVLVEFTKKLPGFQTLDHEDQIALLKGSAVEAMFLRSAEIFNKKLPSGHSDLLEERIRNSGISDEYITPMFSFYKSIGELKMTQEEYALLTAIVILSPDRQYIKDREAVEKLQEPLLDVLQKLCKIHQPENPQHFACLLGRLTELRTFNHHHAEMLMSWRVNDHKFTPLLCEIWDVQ
Sequence of human Vitamin D Receptor (VDR), VDR (gene 7421) (P11473 whole entry, looked up, the tested form may be a part): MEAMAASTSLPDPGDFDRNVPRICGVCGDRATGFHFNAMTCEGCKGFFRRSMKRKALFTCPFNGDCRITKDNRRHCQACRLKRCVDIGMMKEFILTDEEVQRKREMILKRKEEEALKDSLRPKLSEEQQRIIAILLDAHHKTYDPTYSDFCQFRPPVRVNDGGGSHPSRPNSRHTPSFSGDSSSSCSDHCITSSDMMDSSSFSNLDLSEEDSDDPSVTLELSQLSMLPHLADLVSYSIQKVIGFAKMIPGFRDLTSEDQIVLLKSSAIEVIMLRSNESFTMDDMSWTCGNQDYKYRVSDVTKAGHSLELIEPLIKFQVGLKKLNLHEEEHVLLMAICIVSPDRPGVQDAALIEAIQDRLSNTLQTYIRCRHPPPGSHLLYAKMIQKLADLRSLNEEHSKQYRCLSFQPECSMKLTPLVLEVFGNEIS
Sequence of Nuclear receptor subfamily 1 group I member 3 (Homo sapiens) (Q14994 whole entry, looked up, the tested form may be a part): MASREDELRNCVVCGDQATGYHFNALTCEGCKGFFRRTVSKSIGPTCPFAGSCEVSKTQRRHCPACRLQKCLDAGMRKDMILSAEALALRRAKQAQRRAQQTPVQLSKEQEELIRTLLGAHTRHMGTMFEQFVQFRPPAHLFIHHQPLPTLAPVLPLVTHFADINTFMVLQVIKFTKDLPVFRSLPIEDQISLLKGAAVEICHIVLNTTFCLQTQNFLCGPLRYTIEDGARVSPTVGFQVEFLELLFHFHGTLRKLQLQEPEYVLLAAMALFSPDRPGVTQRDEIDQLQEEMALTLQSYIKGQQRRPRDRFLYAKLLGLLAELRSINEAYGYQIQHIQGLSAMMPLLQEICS

As for `CC1=CCCC(C)(C)C12CCC(C)O2` (stereo not given), the molecule was called inactive in [1] and in assay [2].
Take `CCOC(=O)c1ccccc1`: the call in [3], in assay [4], in assay [5], in assay [6], in [7] and in assay [2] was inactive. In addition, the call in assay [8], in assay [9], in assay [10], in assay [11], in assay [12] and in assay [13] was inactive. Further, in assay [14], the result was inactive.
Consider `CCC[Si](OC(C)=O)(OC(C)=O)OC(C)=O`, for which the result in assay [15] was inactive.
Take `CCC(C)(CCC(C)C)C(=O)O` (stereo not given): the molecule was called inactive in [16], in assay [4], in [17], in assay [13] and in [14].
Turning to `CCO[Si](CCCN)(OCC)OCC`, the result in assay [18], in assay [3], in assay [4], in assay [5], in assay [1] and in [6] was inactive. Further, the call in assay [11], in assay [12] and in [13] was inactive.
With `COc1ccccc1Oc1c(NS(=O)(=O)c2ccc(C(C)(C)C)cc2)nc(-c2ncccn2)nc1OCCO`, the call in assay [15] was inactive.
Take `CNC(=C[N+](=O)[O-])NCCSCc1csc(CN(C)C)n1`: the outcome in assay [18], in assay [3], in [19] and in assay [20] was inactive.
Regarding `CCCCCC[C@@H](O)C/C=C\CCCCCCCC(=O)O`, the result in assay [18], in assay [1], in assay [2], in assay [17], in assay [8] and in [9] was inactive. Moreover, the molecule was called inactive in assay [10], in assay [11], in [12], in [13], in [14] and in assay [20]. Further, the AC50 is 45.7 µM (active) in assay [3], 108 µM (active) in [6] and 27.4 µM (active) in assay [7].
